According to PubChem BioAssay:
Activity calls are given as the source filed them.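 How the source made its calls, unless noted: active means inhibition of the reporter signal at or above 50%; inactive means inhibition below 50%.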

Legend:
[1] = inhibitors of TNFa-induced NFkB p65 translocation, primary screen, imaging, HUVEC, MLSMR starter and 10KST1 sets (AID 438;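 active means inhibition above 20% together with a positive visual image hit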;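 further: compound added about 3h40 before a 20 min TNFalpha stimulation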;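 on inhibition: signal is the nuclear over cytoplasmic p65 intensity ratio per well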); settings: HUVEC TNFa-induced p65 nuclear translocation; cell count: measured here: nuclei count (cytotoxicity indicator), at 2.08 µM; inhibition: at 2 µM, stronger effect = higher value, 0% TNFa-plus-vehicle, 100% no-TNFa wells
[2] = inhibitors of mutant huntingtin aggregation, primary screen, imaging, exon1htt(103Q)mCFP cells, high-content imaging (AID 483;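 active means visual image review flags a hit and inhibition of aggregation exceeds 20%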;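 further: compound exposure lasted 3 days before fixation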;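 on nuclei count: percent of the per-plate median nuclei count of sample wells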); settings: exon1htt(103Q)mCFP cell line, aggregate imaging, at 2 µM; inhibition of aggregation: stronger effect = higher value; nuclei count: measured here: cell count, toxicity
[3] = inhibitors of E-selectin induction by TNFa, primary screen, imaging, HUVEC, immunofluorescence, MLSMR starter and 10KST1 sets (AID 487;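 active means visually confirmed hit in the image check and inhibition above 20%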;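 on inhibition: signal is fraction of cell area covered by stained E-selectin grains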;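 on nuclei count: 100% = median nuclei count of all wells on the same plate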); settings: HUVEC TNFalpha-induced E-selectin immunofluorescence imaging, at 2 µM; inhibition: stronger effect = higher value; nuclei count: measured here: cell number, toxicity
[4] = biological target: Voltage-gated potassium channel subunit beta-2 (Rattus norvegicus) (UniProt P62483); experiment: KvBeta enzyme negative modulators, primary screen, biochemical, NADPH fluorescence (AID 622;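 active means fluorescence slope higher than the sample average by over 3 SD, cut at about -0.22 in these data, passing the limit was not always enough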;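 further: slope of raw intensity against log time taken from 70 to 1610 s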); settings: recombinant KvBeta, 4-cyanobenzaldehyde reduction, at 10 µM, stronger effect = higher value
[5] = biological target: Voltage-gated potassium channel subunit beta-2 (Rattus norvegicus) (UniProt P62483); experiment: KvBeta positive modulators, primary screen, biochemical, NADPH fluorescence (AID 623;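 active means NADPH fluorescence slope more negative than the mean of all samples by about 3 SD, 99.7% confidence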;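 further: fluorescence intensity change per second fitted from 20 to 320 s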); settings: Recombinant KvBeta, NADPH fluorescence decrease slope, 10 min; at 10 µM; stronger effect = lower value
[6] = biological target: Alpha-2C adrenergic receptor (Homo sapiens) (UniProt P18825); experiment: modulators of alpha2C/GIRK thallium flux, primary screen, cell-based, HEK293 alpha2C/GIRK1/2 (AID 624;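 active means fluorescence slope after compound addition differing from the mean of all screened samples at 99.7% confidence, in either direction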;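 further: slope of fluorescence ratio to pre-addition baseline per second over 15 to 24 s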); settings: thallium flux BTC fluorescence, at 10 µM, actives lie on both sides
[7] = inhibitors of Sendai virus-induced IRF3 signaling, primary screen, TLR/RLR signaling modifier project, cell-based, Sendai virus stimulus, luciferase, 10K MLSCN set (AID 602276;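 active means inhibition at or above 50% at 10 µM; inactive means inhibition below 50%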;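 further: firefly luciferase from ISG56 promoter only with Renilla not read in this screen; 0% = Sendai virus plus DMSO and 100% = medium plus DMSO without virus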); settings: HEK293 RL24 IRF3 luciferase reporter, at 10 µM, stronger effect = higher value
[8] = inhibitors of poly I:C-induced TLR3 signaling, primary screen, cell-based, poly I:C stimulus, luciferase, 10K MLSCN set (AID 602277); settings: HEK293-TLR3 RL24 IRF3 luciferase reporter, at 10 µM, stronger effect = higher value

Chain of Alpha-2C adrenergic receptor (Homo sapiens) (P18825 whole entry, looked up): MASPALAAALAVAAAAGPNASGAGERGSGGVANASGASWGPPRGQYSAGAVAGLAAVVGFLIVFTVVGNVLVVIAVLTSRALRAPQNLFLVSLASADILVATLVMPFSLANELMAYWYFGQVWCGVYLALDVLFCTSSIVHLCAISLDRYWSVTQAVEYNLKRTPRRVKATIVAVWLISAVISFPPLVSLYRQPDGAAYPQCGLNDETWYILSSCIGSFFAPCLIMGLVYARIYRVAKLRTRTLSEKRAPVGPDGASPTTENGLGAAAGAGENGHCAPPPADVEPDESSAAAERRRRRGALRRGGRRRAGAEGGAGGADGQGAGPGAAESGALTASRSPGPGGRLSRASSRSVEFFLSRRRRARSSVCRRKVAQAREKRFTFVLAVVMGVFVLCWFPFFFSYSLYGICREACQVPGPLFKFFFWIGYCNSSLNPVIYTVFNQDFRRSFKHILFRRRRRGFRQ
Chain of Voltage-gated potassium channel subunit beta-2 (Rattus norvegicus) (P62483 whole entry, looked up): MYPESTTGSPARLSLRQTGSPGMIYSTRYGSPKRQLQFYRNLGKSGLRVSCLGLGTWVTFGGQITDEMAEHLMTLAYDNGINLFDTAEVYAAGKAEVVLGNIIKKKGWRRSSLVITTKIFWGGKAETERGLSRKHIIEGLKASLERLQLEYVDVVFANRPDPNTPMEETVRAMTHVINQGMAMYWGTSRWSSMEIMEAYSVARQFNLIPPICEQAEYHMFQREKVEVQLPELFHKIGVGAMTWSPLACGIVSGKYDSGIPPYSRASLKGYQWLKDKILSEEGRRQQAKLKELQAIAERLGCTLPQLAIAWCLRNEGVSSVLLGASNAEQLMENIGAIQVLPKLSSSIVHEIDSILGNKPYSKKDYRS

Structure (SMILES) | cell count [1] | inhibition [1] | inhibition of aggregation [2] | nuclei count [2] [%] | inhibition [3] | nuclei count [3] [%] | fluorescence slope [4] | NADPH fluorescence slope [5] | slope [6] | inhibition [7] | inhibition [8]
CCOC(=O)N1CCC(N2C(=O)c3ccccc3C2Nc2cc(Cl)c(OC)cc2OC)CC1 (centres undefined) | 761 | -2.3% (inactive) | -25.4% (inactive) | 111 | -35.7% (inactive) | 114 | -0.596 (inactive) | -3.8e-05 (inactive) | 0.0052 (inactive) | -7.31% (inactive) | 4.34% (inactive)
COc1ccc2nc(NC(=O)c3ccoc3C)sc2c1 | 362 | 1.4% (inactive) | -11.6% (inactive) | 106 | -75.7% (inactive) | 118 | -0.38 (inactive) | -2.2e-05 (inactive) | 0.00322 (inactive) | -30.4% (inactive) | -105% (inactive)
COc1ccc(NC(=O)C(C)NS(=O)(=O)c2ccc(NC(C)=O)cc2)cc1Cl (centres undefined) | 788 | 2.8% (inactive) | -14.8% (inactive) | 105 | 6.9% (inactive) | 113 | -0.34 (inactive) | 2.4e-05 (inactive) | 0.00739 (inactive) | 12.1% (inactive) | 7.34% (inactive)
COc1ccc(S(=O)(=O)N2CN(Cc3ccco3)c3nc4ccccc4nc32)cc1 | 600 | -3.6% (inactive) | -1.4% (inactive) | 82.9 | -118% (inactive) | 134 | -0.605 (inactive) | -1.5e-05 (inactive) | 0.00619 (inactive) | 10.9% (inactive) | 20% (inactive)
COCCn1c(-c2ccco2)nc2nc3ccccc3nc21 | 237 | 1.6% (inactive) | 23.4% (inactive) | 69.1 | -4.2% (inactive) | 98.9 | -0.255 (inactive) | -2.3e-05 (inactive) | 0.00377 (inactive) | -0.433% (inactive) | -3.38% (inactive)
O=C(O)CCC(=O)c1c[nH]c2ccccc12 | 458 | 0.5% (inactive) | 20% (inactive) | 103 | -43.2% (inactive) | 105 | -0.457 (inactive) | 9.9e-05 (inactive) | 0.00973 (inactive) | -16.3% (inactive) | 8.52% (inactive)
Cc1ccc2cc(CN(Cc3ccc(F)cc3)Cc3nnnn3C3CCCC3)c(=O)[nH]c2c1 | 702 | -10.8% (inactive) | -13.3% (inactive) | 103 | -40.7% (inactive) | 98.8 | -0.311 (inactive) | -4.1e-05 (inactive) | 0.00514 (inactive) | 10.6% (inactive) | 13.8% (inactive)
O=C(c1cc(-c2cccc(O)c2)on1)N1CCN(C(c2ccccc2)c2ccccc2)CC1 | 787 | 3.2% (inactive) | -5.2% (inactive) | 96.8 | -70.7% (inactive) | 116 | -0.601 (inactive) | -3.2e-05 (inactive) | 0.00689 (inactive) | 11% (inactive) | 25.8% (inactive)
O=C(CCn1c(=O)oc2ccccc21)N1CCN(c2ccccc2Cl)CC1 | 570 | 3.9% (inactive) | -52.3% (inactive) | 22.3 | 26.9% (inactive) | 81.9 | -0.379 (inactive) | -2e-05 (inactive) | 0.0037 (inactive) | 49.8% (inactive) | 19.6% (inactive)
O=C(Cn1ncc2c(=O)oc3ccccc3c21)NCCCN1CCCC1=O | 807 | -9.2% (inactive) | 10.5% (inactive) | 84.8 | -33% (inactive) | 116 | -0.576 (inactive) | -1.5e-05 (inactive) | 0.00642 (inactive) | 1.1% (inactive) | 24.5% (inactive)
CCOC(=O)c1cnc(-n2cc(C)cn2)nc1Nc1ccccc1OC | 750 | -2.8% (inactive) | 17.8% (inactive) | 105 | 12.5% (inactive) | 114 | -0.641 (inactive) | -4.8e-05 (inactive) | 0.0064 (inactive) | 2.82% (inactive) | 10.8% (inactive)
Cc1cc(Nc2ccc(C(=O)O)cc2)n2nc(C)nc2n1 | 822 | 3.9% (inactive) | 9.8% (inactive) | 109 | -13.7% (inactive) | 106 | -0.543 (inactive) | -1.5e-05 (inactive) | 0.00685 (inactive) | 7.19% (inactive) | 21% (inactive)
O=C(c1ccco1)N1CCN(C(=O)c2cc3c(s2)-c2ccccc2OC3)CC1 | 684 | -5% (inactive) | -23% (inactive) | 131 | 4.9% (inactive) | 102 | -0.0429 (inactive) | 3.2e-05 (inactive) | 0.00801 (inactive) | -15% (inactive) | -25.8% (inactive)
CCOc1ccc(-c2cc(CCCC(=O)N3CCN(c4ccc(OC)cc4)CC3)no2)cc1 | 513 | 0.7% (inactive) | 23.7% (inactive) | 61 | -0.1% (inactive) | 86 | -0.614 (inactive) | 2.2e-05 (inactive) | 0.00539 (inactive) | 11% (inactive) | 24.1% (inactive)
CC1(C)OC(=O)C(=CNc2ccccc2F)C(=O)O1 | 604 | -9.5% (inactive) | 29.9% (inactive) | 95.6 | 22.8% (inactive) | 96.8 | -0.606 (inactive) | -1.2e-05 (inactive) | 0.0057 (inactive) | 14.1% (inactive) | 28% (inactive)
O=C1CC(C(=O)Nc2ccc(Br)cc2)C2(CCCC2)O1 (centres undefined) | 630 | -4.1% (inactive) | -3.7% (inactive) | 102 | -70% (inactive) | 98.1 | -0.406 (inactive) | -3e-05 (inactive) | 0.00668 (inactive) | 16.6% (inactive) | 11.8% (inactive)
O=S(=O)(NCC1CCCO1)c1cc(Cl)ccc1Br (centres undefined) | 426 | -0.2% (inactive) | 7.4% (inactive) | 108 | -4.9% (inactive) | 117 | -0.506 (inactive) | 7.7e-05 (inactive) | 0.00336 (inactive) | -13.6% (inactive) | -30.7% (inactive)
O=C(O)c1cc(Cl)c(Cl)cc1C(=O)N1CCCC1 | 291 | 0% (inactive) | 14.8% (inactive) | 88.1 | 7% (inactive) | 104 | -0.311 (inactive) | 4.1e-07 (inactive) | 0.00644 (inactive) | 9.27% (inactive) | 22.8% (inactive)
COc1cccc(-c2cc(C(F)(F)F)nc(NCc3ccco3)n2)c1 | 449 | 1.7% (inactive) | 28.6% (inactive) | 97.3 | -25.2% (inactive) | 94.3 | -0.469 (inactive) | -5.6e-06 (inactive) | 0.00562 (inactive) | -7.28% (inactive) | 19.1% (inactive)
